# From the supplement of paper PMC8728848
# The sample as a whole holds a higher share of the strongest signals than the screen did.
# Tests used:
# Assay in all cases: glycan array binding signal (z-score within array); higher = stronger binding
# Conditions in all cases: glycan notation: IUPAC condensed, linker removed
# [1] = molecular target: Fuc(a1-2)Gal(b1-3)GalNAc(b1-3)Gal
# Procedure, shortened: (§1)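 Arrays were curated from the Consortium for Functional Glycomics database, 3228 in total, and kept only where the protein sequence was available. Binding is expressed as a within-array Z-score. This score was averaged across arrays of the same protein sequence at different concentrations or buffers and across linkers, and negative values can be read as non-binding.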
# [2] = molecular target: Fuc(a1-2)Gal(b1-3)GlcNAc(b1-3)[Neu5Ac(a2-6)Gal(b1-4)GlcNAc(b1-6)]Gal(b1-4)Glc
# Procedure, shortened: as §1
# [3] = molecular target: Fuc(a1-2)[GalNAc(a1-3)]Gal(b1-3)GlcNAc(b1-2)Man(a1-3)[Fuc(a1-2)[GalNAc(a1-3)]Gal(b1-3)GlcNAc(b1-2)Man(a1-6)]Man(b1-4)GlcNAc(b1-4)GlcNAc
# Procedure, shortened: as §1
# [4] = molecular target: Fuc(a1-2)[GalNAc(a1-4)]Gal(b1-4)GlcNAc
# Procedure, shortened: as §1
# [5] = molecular target: Fuc(a1-3)[Gal(b1-4)]GlcNAc(b1-2)Man(a1-3)[Fuc(a1-3)[Gal(b1-4)]GlcNAc(b1-2)Man(a1-6)]Man(b1-4)GlcNAc(b1-4)[Fuc(a1-6)]GlcNAc
# Procedure, shortened: as §1
# [6] = molecular target: Fuc(a1-3)[Gal(b1-4)]GlcNAc(b1-3)GalNAc
# Procedure, shortened: as §1
# Gal(a1-2)Gal = molecular target: Gal(a1-2)Gal
# Procedure, shortened: as §1
# Gal(a1-3)Gal(b1-3)GlcNAc = molecular target: Gal(a1-3)Gal(b1-3)GlcNAc
# Procedure, shortened: as §1
# [7] = molecular target: Gal(a1-3)Gal(b1-3)[Fuc(a1-4)]GlcNAc(b1-2)Man(a1-3)[Gal(a1-3)Gal(b1-3)[Fuc(a1-4)]GlcNAc(b1-2)Man(a1-6)]Man(b1-4)GlcNAc(b1-4)GlcNAc
# Procedure, shortened: as §1
# [8] = molecular target: Gal(a1-3)Gal(b1-4)GlcNAc(b1-2)Man
# Procedure, shortened: as §1
# [9] = molecular target: Gal(a1-3)[Gal(a1-4)]Gal(b1-4)GlcNAc
# Procedure, shortened: as §1
# Gal(b1-2)Gal = molecular target: Gal(b1-2)Gal
# Procedure, shortened: as §1
# Gal(b1-3)Gal = molecular target: Gal(b1-3)Gal
# Procedure, shortened: as §1
# [10] = molecular target: Gal(b1-3)GlcNAc(b1-2)Man(a1-3)[GlcNAc(b1-4)][Gal(b1-3)GlcNAc(b1-2)Man(a1-6)]Man(b1-4)GlcNAc(b1-4)GlcNAc
# Procedure, shortened: as §1
# [11] = molecular target: Gal(b1-3)GlcNAc(b1-3)Gal(b1-4)[Fuc(a1-3)]GlcNAc
# Procedure, shortened: as §1
# [12] = molecular target: Gal(b1-3)[Fuc(a1-4)]GlcNAc(b1-2)Man
# Procedure, shortened: as §1
# [13] = molecular target: Gal(b1-3)[Fuc(a1-4)]GlcNAc(b1-2)Man(a1-3)[Gal(b1-3)[Fuc(a1-4)]GlcNAc(b1-2)Man(a1-6)]Man(b1-4)GlcNAc(b1-4)[Fuc(a1-6)]GlcNAc
# Procedure, shortened: as §1
# Gal(b1-4)Gal = molecular target: Gal(b1-4)Gal
# Procedure, shortened: as §1
# [14] = molecular target: Gal(b1-4)GlcNAc(b1-3)Gal(b1-4)GlcNAc(b1-3)Gal(b1-4)GlcNAc
# Procedure, shortened: as §1
# [15] = molecular target: Gal(b1-4)GlcNAc(b1-3)Gal(b1-4)GlcNAc(b1-3)Gal(b1-4)GlcNAc(b1-3)Gal(b1-4)GlcNAc(b1-2)Man(a1-3)[Gal(b1-4)GlcNAc(b1-3)Gal(b1-4)GlcNAc(b1-3)Gal(b1-4)GlcNAc(b1-3)Gal(b1-4)GlcNAc(b1-2)Man(a1-6)]Man(b1-4)GlcNAc(b1-4)[Fuc(a1-6)]GlcNAc
# Procedure, shortened: as §1
# [16] = molecular target: Gal(b1-4)GlcNAc(b1-3)Gal(b1-4)GlcNAc(b1-3)[Gal(b1-4)GlcNAc(b1-3)Gal(b1-4)GlcNAc(b1-6)]GalNAc
# Procedure, shortened: as §1
# [17] = molecular target: Gal(b1-4)GlcNAc(b1-3)Gal(b1-4)[Fuc(a1-3)]GlcNAc(b1-3)Gal(b1-4)[Fuc(a1-3)]GlcNAc
# Procedure, shortened: as §1
# Gal3S(b1-4)Glc = molecular target: Gal3S(b1-4)Glc
# Procedure, shortened: as §1
# [18] = molecular target: Gal3S(b1-4)[Fuc(a1-3)]GlcNAc6S
# Procedure, shortened: as §1
# Gal3S6S(b1-4)GlcNAc = molecular target: Gal3S6S(b1-4)GlcNAc
# Procedure, shortened: as §1
# Gal4S6S(b1-4)GlcNAc = molecular target: Gal4S6S(b1-4)GlcNAc
# Procedure, shortened: as §1
# Gal6S(b1-4)GlcNAc6S = molecular target: Gal6S(b1-4)GlcNAc6S
# Procedure, shortened: as §1
# [19] = molecular target: GalNAc(a1-3)GalNAc(b1-3)Gal(a1-4)Gal(b1-4)GlcNAc
# Procedure, shortened: as §1
# GalNAc(b1-4)GlcNAc6S = molecular target: GalNAc(b1-4)GlcNAc6S
# Procedure, shortened: as §1
# GlcA(b1-6)Gal = molecular target: GlcA(b1-6)Gal
# Procedure, shortened: as §1
binder,measurement,setting,value
Arath Fbox LD (Arabidopsis thaliana) (protein) EFSVWLEKASGKRCLMLSAMNLSIIWGDNPQYWQWIPIPESRFEKVAKLRDVCWFEIRGRTNTRVLSPRTRYSAYIVFKGVDKCYGFQNVAIEAAVGVVGQEPSRRLICFSEAIRRGRRNVVKPKQREDGWMEIELGEFFNDGGIMDNDEIEMSALETKQLNRKCGLIIQGIEIRPAKILAAASFLEQKLISEEDLNSAVDHHHHHH,glycan array binding signal (z-score),[1],-0.344
same,glycan array binding signal (z-score),[2],-0.52
same,glycan array binding signal (z-score),[3],-0.597
same,glycan array binding signal (z-score),[4],0.47
same,glycan array binding signal (z-score),[5],2.04
same,glycan array binding signal (z-score),[6],-0.455
same,glycan array binding signal (z-score),Gal(a1-2)Gal,-0.171
same,glycan array binding signal (z-score),Gal(a1-3)Gal(b1-3)GlcNAc,9.37
same,glycan array binding signal (z-score),[7],2.84
same,glycan array binding signal (z-score),[8],-0.233
same,glycan array binding signal (z-score),[9],1.55
same,glycan array binding signal (z-score),Gal(b1-2)Gal,2.67
same,glycan array binding signal (z-score),Gal(b1-3)Gal,-0.517
same,glycan array binding signal (z-score),[10],-0.473
same,glycan array binding signal (z-score),[11],-0.574
same,glycan array binding signal (z-score),[12],4.02
same,glycan array binding signal (z-score),[13],2.55
same,glycan array binding signal (z-score),Gal(b1-4)Gal,1.31
same,glycan array binding signal (z-score),[14],0.403
same,glycan array binding signal (z-score),[15],-0.558
same,glycan array binding signal (z-score),[16],-0.532
same,glycan array binding signal (z-score),[17],-0.413
same,glycan array binding signal (z-score),Gal3S(b1-4)Glc,4.4
same,glycan array binding signal (z-score),[18],3.79
same,glycan array binding signal (z-score),Gal3S6S(b1-4)GlcNAc,2.51
same,glycan array binding signal (z-score),Gal4S6S(b1-4)GlcNAc,-0.39
same,glycan array binding signal (z-score),Gal6S(b1-4)GlcNAc6S,0.739
same,glycan array binding signal (z-score),[19],-0.368
same,glycan array binding signal (z-score),GalNAc(b1-4)GlcNAc6S,-0.574
same,glycan array binding signal (z-score),GlcA(b1-6)Gal,1.15
